Assay [1] addresses Acetylcholinesterase (Homo sapiens) (UniProt P22303). Nature of the assay: Acetylcholinesterase (AChE) small molecule antagonists: fluorescence cell-based qHTS assay (AID 1347398; calls by dose curve; further: nearly all actives have a fitted effect of over 50% in size). The conditions noted are these: Potency: AChE activity; outcome: AChE activity. Put shortly: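 SH-SY5Y cells (2000/well), attached overnight, incubated with compound 30 min at 37 C. Acetylthiocholine plus Thiolite Green then added for 40 min at room temperature. Thiocholine fluorescence (Ex/Em 490/520 nm) reports cellular AChE activity.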
In general terms: Quantitative high-throughput screening tests each substance at several concentrations.

The target is the same in assay [2]. The assay is described as follows: Acetylcholinesterase (AChE) small molecule antagonists: enzyme-based qHTS assay with human liver microsomes (AID 1347399; calls by dose curve; further: nearly all actives have a fitted effect of over 60% in size). The conditions noted are these: Potency: qHTS inhibition; outcome: qHTS inhibition. In outline:
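Recombinant human AChE (50 mU/mL in the enzyme mix) and human liver microsomes (0.25 mg/mL final) were preincubated with compound and NADPH (0.25 mg/mL final) for 30 min at 37 C. Acetylthiocholine/DTNB was then added; thiocholine was read colorimetrically after 10 min at room temperature.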

The target in a further assay is Aromatase (Homo sapiens) (UniProt P11511). The assay is described as follows: qHTS assay to identify aromatase inhibitors (AID 743083). Further: series mostly up to about 70 µM; nearly all actives have a fitted effect of over 55% in size.
Sequence of Aromatase (Homo sapiens) (P11511 whole entry, looked up): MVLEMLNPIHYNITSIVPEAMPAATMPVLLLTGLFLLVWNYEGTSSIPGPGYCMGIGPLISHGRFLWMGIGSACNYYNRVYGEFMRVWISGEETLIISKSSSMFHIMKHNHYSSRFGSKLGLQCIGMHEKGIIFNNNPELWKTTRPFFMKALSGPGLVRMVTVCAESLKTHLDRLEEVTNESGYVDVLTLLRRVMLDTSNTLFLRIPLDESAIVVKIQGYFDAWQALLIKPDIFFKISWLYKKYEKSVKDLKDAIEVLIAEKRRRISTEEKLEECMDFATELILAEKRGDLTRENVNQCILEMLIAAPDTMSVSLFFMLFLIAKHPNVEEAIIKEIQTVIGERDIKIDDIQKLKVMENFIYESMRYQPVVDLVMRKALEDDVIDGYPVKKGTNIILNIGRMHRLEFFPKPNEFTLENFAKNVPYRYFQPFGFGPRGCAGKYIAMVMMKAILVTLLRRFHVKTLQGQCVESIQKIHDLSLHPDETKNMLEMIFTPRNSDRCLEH
Assay [3] is described as follows: qHTS assay for small molecules that induce genotoxicity in human embryonic kidney cells expressing luciferase-tagged ATAD5 (AID 651632). Further: nearly all actives have a fitted effect of over 15% in size. In outline:
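Luminescent reporter readout, HEK293T ATAD5-luc line: 16 hr drug exposure (37C, 5% CO2) followed by Amplite, 30 min RT.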

The nature of assay [4]: qHTS assay for small molecule agonists of the p53 signaling pathway - cell viability (AID 651633; calls by dose curve;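 further: p53RE-bla HCT reporter cells with a stable beta-lactamase p53 reporter; series mostly up to about 83 µM; nearly all actives have a fitted effect of over 30% in size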). In outline: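 p53RE-bla cells were treated with compound for 16 hours at 37 C. Cytotoxicity was then measured as CellTiter-Glo luminescence after 30 min at room temperature.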
Assay [5] is described as follows: qHTS assay for small molecules that induce genotoxicity in human embryonic kidney cells expressing luciferase-tagged ATAD5 - cell viability (AID 651634; calls by dose curve; further: nearly all actives have a fitted effect of over 25% in size). In outline:
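Viability read: CellTiter-Fluor fluorescence, 30 min at 37C. Cells: HEK293T, luciferase-tagged ATAD5. Exposure: 15.5 hr, 37C, 5% CO2, compound or DMSO vehicle.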

Assay [6] is described as follows: qHTS assay for small molecule disruptors of the mitochondrial membrane potential - cell viability (AID 720634; calls by dose curve;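 further: human HepG2 liver cancer cells; series mostly up to about 83 µM; nearly all actives have a fitted effect of over 20% in size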). In outline:
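HepG2, 1 hr compound, 37 C. ATP luminescence via CellTiter-Glo, 30 min RT, same well as m-MPI.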

Assay [7] in a line: qHTS assay for small molecule disruptors of the mitochondrial membrane potential (AID 720635). Put shortly:
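HepG2 cells exposed to compound 1 hr at 37C, then Mito-MPS dye 30 min. Ratio read of aggregate (540/590 nm) versus monomer (490/535 nm) fluorescence.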

Assay [8] is described as follows: qHTS assay to test for compound auto fluorescence at 590 nm (red) in HepG2 cells (AID 720674). Put shortly:
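Fluorescence at 590 nm emission following 540 nm excitation was recorded from HepG2 wells one hour after compound transfer, with DMSO-only wells as vehicle and Rose Bengal sodium equivalency as the scale.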

A short description of assay [9]: qHTS assay to test for compound auto fluorescence at 535 nm (green) in HepG2 cells (AID 720675).
Assay [10] is described as follows: qHTS assay to test for compound auto fluorescence at 460 nm (blue) in HEK293 cells (AID 720678). Put shortly:
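After cell attachment (4-5 hr, 37C), compounds were pinned onto HEK293 monolayers in 10% dialyzed FBS medium. The blue channel (405/460 nm) was read following overnight culture. Equivalency was calculated against triamterene.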

The nature of assay [11]: qHTS assay to test for compound auto fluorescence at 590 nm (red) in HEK293 cells (AID 720679). Put shortly: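 Plates of HEK293 cells (10% dialyzed FBS) are treated with 23 nL compound or DMSO vehicle after a 4-5 hr attachment period, incubated overnight at 37C, and read for red fluorescence at 540/590nm.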
Assay [12] can be described thus: qHTS assay to test for compound auto fluorescence at 535 nm (green) in HEK293 cells (AID 720680).
A short description of assay [13]: qHTS assay to test for compound auto fluorescence at 460 nm (blue) in HEK293 cell free culture (AID 720681). In outline: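 Compounds were added to cell-free DMEM with 10% FBS and fluorescence read directly. The blue channel used 405 nm excitation and 460 nm emission, with triamterene as the reference fluorophore.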
A short description of assay [14]: qHTS assay to test for compound auto fluorescence at 535 nm (green) in HEK293 cell free culture (AID 720682). Put shortly:
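Read-out: 485/535 nm fluorescence intensity, calibrated against fluorescein. Medium only (DMEM + 10% FBS, no cells); test compound or DMSO vehicle added by pintool before plate reading.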

A short description of assay [15]: qHTS assay to test for compound auto fluorescence at 590 nm (red) in HEK293 cell free culture (AID 720683). Put shortly:
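Cell-free wells of DMEM with 10% FBS received compound, and intrinsic fluorescence was read at excitation/emission 540/590 nm. Values expressed as equivalence to Rose Bengal sodium.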

The nature of assay [16]: qHTS assay to test for compound auto fluorescence at 590 nm (red) in HepG2 cell free culture (AID 720684). Put shortly:
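Compound was pinned into wells holding MEM with 10% FBS and no cells, and red fluorescence was read at Ex/Em 540/590 nm. Signal is expressed as auto fluorescence equivalency relative to Rose Bengal sodium.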

Assay [17] can be described thus: qHTS assay to test for compound auto fluorescence at 460 nm (blue) in HepG2 cell free culture (AID 720685). Put shortly: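 Compound (23 nL) or DMSO pinned into cell-free MEM with 10% FBS; blue fluorescence read at 405/460 nm excitation/emission, expressed as auto-fluorescence equivalency to triamterene.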
Assay [18] is described as follows: qHTS assay to test for compound auto fluorescence at 535 nm (green) in HepG2 cell free culture (AID 720686).
A short description of assay [19]: qHTS assay to test for compound auto fluorescence at 460 nm (blue) in HepG2 cells (AID 720687). In outline:
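HepG2 cells in MEM with 10% FBS, attached overnight at 37 C, were exposed to compound or DMSO for 1 hr at 37 C, 5% CO2. Blue fluorescence was read at 405/460 nm, with triamterene as reference fluorophore.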

Assay [20] has as its target Glucocorticoid receptor (Homo sapiens) (UniProt P04150). The assay is described as follows: qHTS assay to identify small molecule agonists of the glucocorticoid receptor (GR) signaling pathway (AID 720691; active means well fitted activation curve with a large enough effect in the signal ratio in the repeat runs, not every such curve was filed as active; the % refers to the signal ratio). In outline: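 qHTS in GR-bla HeLa cells: 4 h settling at 37 C/5% CO2, 18 h compound incubation at 37 C, 2 h LiveBLAzer B/G FRET substrate at room temperature, fluorescence intensity measured.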

The nature of assay [21]: qHTS assay to identify small molecule antagonists of the glucocorticoid receptor (GR) signaling pathway - cell viability counter screen (AID 720693). Further: nearly all actives have a fitted effect of over 55% in size.
Assay [22] can be described thus: qHTS assay for identifying genotoxic compounds that show differential cytotoxicity against isogenic chicken DT40 cell lines with known DNA damage response pathways - wild type cell line (AID 743012). Further: potency means the concentration at half of the fitted maximal effect; nearly all actives have a fitted effect of over 60% in size. In outline: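 First, wild type DT40 cells were plated at 300 per well and equilibrated about 0.5 h at 37 C/5% CO2. Next, compounds in DMSO were added and exposure lasted 40 h. Finally, CellTiter-Glo was added for 30 min at room temperature and luminescence recorded.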

The nature of assay [23]: qHTS assay to identify small molecule antagonists of the androgen receptor (AR) signaling pathway - cell viability counter screen (AID 743033; further: nearly all actives have a fitted effect of over 45% in size).
Assay [24] can be described thus: qHTS assay to identify small molecule antagonists of the androgen receptor (AR) signaling pathway using the MDA cell line - cell viability counter screen (AID 743041; further: nearly all actives have a fitted effect of over 45% in size). In outline:
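MDA-kb2 AR-luc cells (MMTV-luciferase, AR/GR responsive) treated with compounds plus R1881 agonist for 16 h at 37C. CellTiter-Fluor added at 15.5 h; fluorescence read after 30 min in the same wells.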

Assay [25] is described as follows: qHTS assay to identify small molecule antagonists of the thyroid receptor (TR) signaling pathway - cell viability counter screen (AID 743064). Further: nearly all actives have a fitted effect of over 50% in size. Put shortly:
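GH3.TRE-Luc rat pituitary cells carrying a TRE-luciferase reporter were treated with compound plus 1 nM T3 (final) for 23.5 h at 37 °C. Viability was then read in the same wells by CellTiter-Fluor fluorescence after a further 30 min.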

Assay [26] deals with thyroid hormone receptor (rat, GH3 cells). The assay is described as follows: qHTS assay to identify small molecule agonists of the thyroid receptor (TR) signaling pathway (AID 743066; calls by dose curve).
In assay [27] the target is Estrogen receptor (Homo sapiens) (UniProt P03372). The assay is described as follows: qHTS assay to identify small molecule antagonists of the estrogen receptor alpha (ER-alpha) signaling pathway (AID 743069; active means well fitted curve in the direction sought with a large enough effect in the signal ratio in the repeat runs, not every such curve was filed as active; the % refers to the signal ratio). In outline: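 HEK293 ER-alpha-UAS-bla GripTite cells, held overnight in 2% charcoal-stripped FBS, 5,000 cells/well, preincubated 4 h, then compound plus 17beta-estradiol for 18 h at 37C. Beta-lactamase read by LiveBLAzer B/G FRET substrate, 2 h at room temperature.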
Sequence of Estrogen receptor (Homo sapiens) (P03372 whole entry, looked up): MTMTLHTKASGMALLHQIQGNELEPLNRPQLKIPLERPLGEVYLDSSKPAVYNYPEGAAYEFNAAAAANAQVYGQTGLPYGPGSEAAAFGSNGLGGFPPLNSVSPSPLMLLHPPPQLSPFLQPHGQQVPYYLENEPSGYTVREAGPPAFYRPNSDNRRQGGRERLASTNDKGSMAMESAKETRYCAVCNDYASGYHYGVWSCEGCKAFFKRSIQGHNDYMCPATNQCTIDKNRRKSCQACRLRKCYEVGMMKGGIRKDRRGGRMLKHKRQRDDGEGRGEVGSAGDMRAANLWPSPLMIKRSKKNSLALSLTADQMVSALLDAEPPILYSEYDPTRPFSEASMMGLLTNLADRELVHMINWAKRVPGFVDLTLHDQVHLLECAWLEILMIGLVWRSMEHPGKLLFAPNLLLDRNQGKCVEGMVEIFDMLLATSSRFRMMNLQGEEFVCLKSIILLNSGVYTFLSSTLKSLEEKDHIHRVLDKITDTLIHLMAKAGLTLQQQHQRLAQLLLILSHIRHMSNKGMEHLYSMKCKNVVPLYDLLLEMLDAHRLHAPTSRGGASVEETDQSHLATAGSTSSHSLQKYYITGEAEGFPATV

The target is the same in assay [28]. Nature of the assay: qHTS assay to identify small molecule agonists of the estrogen receptor alpha (ER-alpha) signaling pathway (AID 743075; calls by dose curve).
The target is the same in assay [29]. The assay is described as follows: qHTS assay to identify small molecule agonists of the estrogen receptor alpha (ER-alpha) signaling pathway using the BG1 cell line (AID 743079). Further: nearly all actives have a fitted effect of over 20% in size.
Assay [30] in a line: qHTS assay to identify small molecule antagonists of the estrogen receptor alpha (ER-alpha) signaling pathway using the BG1 cell line (AID 743080; calls by dose curve;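 further: BG1 cells stimulated with 17beta-estradiol alongside compound; series mostly up to about 70 µM; nearly all actives have a fitted effect of over 25% in size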). Put shortly: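 Seeding, 24 h rest, compound transfer from DMSO, 17beta-estradiol addition, 21.5 h incubation, CellTiter-Fluor (30 min, 37 C), then ONE-Glo (30 min, room temperature): this sequence was run on BG1-Luc-4E2 reporter cells.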

The nature of assay [31]: qHTS assay to identify aromatase inhibitors - cell viability counter screen (AID 743084).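 Further: cells stimulated with testosterone during compound exposure; nearly all actives have a fitted effect of over 55% in size.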

Records with an inconclusive call do not appear. The source made the active and inactive calls. Unless noted, the call rests on the fitted dose curve; in most records, active means well fitted curve in the direction sought with a large enough effect in the repeat runs; inconclusive means weak or mixed curves; inactive means no such curve, though single readings can be large; an effect the other way counts as inactive or inconclusive.

Sequence of Acetylcholinesterase (Homo sapiens) (P22303 whole entry, looked up): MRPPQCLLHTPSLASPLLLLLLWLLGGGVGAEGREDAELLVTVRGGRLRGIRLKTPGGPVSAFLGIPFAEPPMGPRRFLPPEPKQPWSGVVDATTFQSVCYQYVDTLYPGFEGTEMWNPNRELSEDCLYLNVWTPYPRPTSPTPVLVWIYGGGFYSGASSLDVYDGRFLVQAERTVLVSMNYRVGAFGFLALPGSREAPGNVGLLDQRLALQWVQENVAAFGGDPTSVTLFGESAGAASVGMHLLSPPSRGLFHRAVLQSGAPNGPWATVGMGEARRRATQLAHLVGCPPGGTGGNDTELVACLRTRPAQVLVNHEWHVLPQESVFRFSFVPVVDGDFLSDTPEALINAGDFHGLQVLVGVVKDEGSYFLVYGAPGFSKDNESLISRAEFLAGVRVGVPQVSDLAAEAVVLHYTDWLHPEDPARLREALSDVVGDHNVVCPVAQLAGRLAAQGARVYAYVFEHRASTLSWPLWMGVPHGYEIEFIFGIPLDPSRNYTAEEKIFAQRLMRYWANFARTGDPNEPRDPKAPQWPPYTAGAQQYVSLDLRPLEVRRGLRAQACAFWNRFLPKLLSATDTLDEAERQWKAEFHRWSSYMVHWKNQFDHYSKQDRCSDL
Sequence of Glucocorticoid receptor (Homo sapiens) (P04150 whole entry, looked up): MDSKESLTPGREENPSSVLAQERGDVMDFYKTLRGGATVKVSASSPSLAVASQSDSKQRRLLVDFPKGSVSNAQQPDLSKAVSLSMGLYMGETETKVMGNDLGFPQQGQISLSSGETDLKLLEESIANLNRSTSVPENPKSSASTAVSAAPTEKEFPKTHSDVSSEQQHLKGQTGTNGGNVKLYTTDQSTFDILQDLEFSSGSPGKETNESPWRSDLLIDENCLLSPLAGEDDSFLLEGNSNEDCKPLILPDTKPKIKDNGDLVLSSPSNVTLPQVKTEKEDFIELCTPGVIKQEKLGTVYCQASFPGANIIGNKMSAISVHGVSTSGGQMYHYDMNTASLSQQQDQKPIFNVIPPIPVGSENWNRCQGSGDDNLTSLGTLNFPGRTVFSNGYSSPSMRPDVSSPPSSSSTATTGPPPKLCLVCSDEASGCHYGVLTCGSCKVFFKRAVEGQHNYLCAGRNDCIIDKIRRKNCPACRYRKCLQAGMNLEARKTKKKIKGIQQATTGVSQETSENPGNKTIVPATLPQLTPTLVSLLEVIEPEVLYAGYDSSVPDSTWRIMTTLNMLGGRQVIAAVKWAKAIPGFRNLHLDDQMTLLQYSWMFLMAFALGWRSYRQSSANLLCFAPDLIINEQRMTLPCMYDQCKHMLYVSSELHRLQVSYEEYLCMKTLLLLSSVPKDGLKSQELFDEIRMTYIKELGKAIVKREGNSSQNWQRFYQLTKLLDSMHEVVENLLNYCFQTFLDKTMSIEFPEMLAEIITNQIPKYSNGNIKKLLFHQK

Take `CCCOC(=O)c1c(Cl)c(Cl)c(Cl)c(Cl)c1C(=O)OCCC`: the Potency result in assay [1] and in assay [2] was “inactive” in each case.

Take `CCN(CC)CCCC(C)Nc1c2ccc(Cl)cc2nc2ccc(OC)cc12` (stereo not given): in assay [2], the Potency result is “inactive”.

As to `N=C1N=C(N)c2cc3ccccc3cc21`, the Potency result in assay [2] was “inactive”.

Consider `C1CCc2nnnn2CC1`, for which the Potency entry with Aromatase (Homo sapiens) is “inactive”.

As for `Cc1ccc2c(c1)[C@]13CCCC[C@@H]1[C@H](C2)N(C)CC3`, the result in assay [3], in assay [6], in assay [8], in assay [9], in assay [10] and in assay [11] was inactive. Further, the result in assay [12], in [13], in assay [14], in [15], in [16] and in assay [17] was inactive. The compound was called inactive in assay [18], in assay [19], in assay [20], in assay [24], in [26] and in [27]. In addition, the compound was classed as inactive in assay [30] and in [31]. Also, the Potency entry in assay [4], in assay [5], in [7], in assay [21], in assay [23] and in assay [25] was “inactive” throughout. The Potency entry (in assay [28]; in [29]; in the assay with Aromatase (Homo sapiens)) was “inactive” throughout. The Potency in assay [22] is 26.6 µM (active).

The values are drawn from PubChem BioAssay (Tox21).
